Tau fibril ThT: inhibitors of human tau fibril formation, thioflavin T binding | P10636 | recombinant tau K18 P301L, heparin-induced fibrillization, ThT fluorescence | Potency, µM (top dose mostly 57.4 µM), most hits filed as inhibitors | 2.1% of 270,000 active | AID 1460; further: nearly all actives have a fitted effect of over 55% in size
Target sequence (P10636 561-689 P618L limits assumed): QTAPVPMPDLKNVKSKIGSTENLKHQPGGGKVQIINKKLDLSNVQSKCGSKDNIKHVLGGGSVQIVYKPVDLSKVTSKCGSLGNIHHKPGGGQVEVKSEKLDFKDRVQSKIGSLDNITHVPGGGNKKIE
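K18 P301L tau (15 uM + 0.24 uM Alexa 594-tagged), heparin 20 uM, NaOAc pH 7, 6 h 37 C; ThT 30 uM, 1 h RT, ex 450/em 510 nm.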
Tau fluor cs: counter-screen for tau fibril formation inhibitors; 0.93% of 280,000 active; Potency, µM (highest dose often 57.7 µM); AID 1463; tau K18 P301L (four-repeat tau fragment) Alexa594 fluorescence, heparin fibrillization; further: nearly all actives have a fitted effect of over 55% in size
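Human K18 P301L tau (15 uM unlabeled plus 0.24 uM Alexa 594-labeled, final) in 100 mM sodium acetate pH 7 was mixed with compound and 20 uM heparin and incubated 6 hr at 37 C.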
TRb SRC2 PPI: inhibitors of human thyroid hormone receptor beta-SRC2 interaction; P10828; TRbeta-SRC2 peptide binding, fluorescence polarization; receptor liganded with 1 µM T3; Potency, µM (series often up to 106 µM), most hits filed as inhibitors; 0.065% of 280,000 active; further: nearly all actives have a fitted effect of over 50% in size
Target sequence (P10828 whole entry, looked up): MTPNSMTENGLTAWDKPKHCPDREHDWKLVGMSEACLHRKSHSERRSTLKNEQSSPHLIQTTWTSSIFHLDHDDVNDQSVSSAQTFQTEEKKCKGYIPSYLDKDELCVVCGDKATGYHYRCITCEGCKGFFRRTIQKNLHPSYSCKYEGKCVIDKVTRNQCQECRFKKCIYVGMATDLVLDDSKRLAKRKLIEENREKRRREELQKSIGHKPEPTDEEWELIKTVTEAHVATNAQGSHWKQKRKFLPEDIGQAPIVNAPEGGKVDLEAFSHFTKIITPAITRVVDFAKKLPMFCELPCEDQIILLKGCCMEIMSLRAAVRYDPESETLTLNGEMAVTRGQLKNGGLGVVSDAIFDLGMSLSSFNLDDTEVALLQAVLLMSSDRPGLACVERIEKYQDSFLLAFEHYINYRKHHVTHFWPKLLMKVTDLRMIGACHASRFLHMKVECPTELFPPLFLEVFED
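Human TRb LBD (0.6 uM) plus Texas Red-labeled SRC2 peptide (20 nM), 1uM T3, 5% DMSO, 5 hr at ambient temperature. Decreased polarization (555/632 nm) flags inhibition; data normalized to free and bound peptide controls.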
TexasRed fluor: alters Texas Red total fluorescence, flagging assay interference; Potency, µM (doses to about 106 µM); TRb/SRC2 Texas Red total fluorescence interference; 0.29% of 280,000 active; active means well fitted curve in either direction with a large enough effect; inconclusive means small, poorly fitted or top-dose-only effect
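Flags fluorescent or light-absorbing compounds by total fluorescence, S + 2P, at 555 nm excitation and 632 nm emission. Mixture: 20 nM Texas Red SRC2 peptide, 0.6 uM human TRb LBD, 1 uM T3, 5% DMSO; compound exposure 5 h at ambient temperature.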
Tau fibril FP: inhibitors of human tau fibril formation | K18 P301L tau heparin fibrillization, Alexa594 FP, 6 h | Potency, µM (doses to about 57.7 µM), usual class: inhibitors | 0.39% of 280,000 active | AID 1468; further: nearly all actives have a fitted effect of over 55% in size
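Quantitative HTS format: compounds meet 15 uM recombinant K18 P301L tau and Alexa 594-tau tracer in 100 mM sodium acetate pH 7; 20 uM heparin triggers fibrillization at 37 C over 6 hr; FP gives the signal.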
Each line names hits and unclear results; the compound was inactive in the other large screens; ! = not confirmed by another sample; [ ] = another dose, or the depositor's remark. Only some compounds are listed: those with a hit (about 3% of all), similar ones and a draw of the others. Unless noted, the call rests on the fitted dose curve; in most records, active means well fitted curve in the direction sought with a large enough effect; inconclusive means small, poorly fitted or top-dose-only effect, or another doubt; inactive means no such curve, though single readings can be large; an effect the other way counts as inactive or inconclusive.

CC#CCN1c2ccccc2[C@]23C[C@@H](C(=O)OC)N(S(=O)(=O)c4ccc(C)cc4)C2=NC(C(=O)OC)=C(C(=O)OC)[C@H]13	none
COc1ccc(CCNC(=O)CCCn2c(=O)c3ccccc3n(Cc3ccccc3)c2=O)cc1OC	TexasRed fluor inconclusive
Cc1ccc(S(=O)(=O)NC(C)(C)CSc2nnc(Nc3ccccc3)s2)cc1	Tau fluor cs 18µM[quencher]
Cc1ccc(NCc2cc3cc4c(cc3n(CC(=O)Nc3ccc(F)cc3F)c2=O)OCCO4)cc1	Tau fibril ThT inconclusive, Tau fluor cs inconclusive, Tau fibril FP inconclusive
CN(C)CCNC(=O)C(=O)NCC(c1cccnc1)N1CCN(c2ccccc2)CC1 (stereo not given)	none
COc1cc(NC(=O)CN(C)S(=O)(=O)c2ccc3[nH]c4c(c3c2)CCCC4)cc(OC)c1OC	Tau fluor cs inconclusive
COc1cc(/C=C/C(=O)c2cccs2)cc(OC)c1OC	Tau fibril ThT inconclusive
Cc1ccccc1-c1cc2nccc(-c3cc(Cl)ccc3O)n2n1	none
CC1(C)CNc2cc(N)ccc2S1	Tau fibril ThT 15.8µM, Tau fluor cs 14.1µM[quencher], Tau fibril FP inconclusive
O=C(COC(=O)c1cc(-c2cccs2)nc2ccccc12)NCc1ccco1	Tau fibril ThT 16µM, Tau fibril FP 20µM
COc1cc(/C=C(\C#N)c2nc3ccc(C)cc3[nH]2)c([N+](=O)[O-])cc1OC	Tau fibril ThT 14µM, Tau fluor cs inconclusive
CCNc1ccc(Br)cc(C(=O)/C=C/c2ccc3c(c2)OCO3)c1=O	Tau fibril ThT 11.2µM, Tau fluor cs inconclusive, Tau fibril FP inconclusive
Oc1cc(-n2cccn2)c(O)cc1-n1cccn1	Tau fibril ThT 16µM, Tau fluor cs 16µM[quencher], Tau fibril FP inconclusive
N#Cc1c(N)sc(=S)c2c1CCCC2	Tau fibril ThT 14µM, Tau fluor cs inconclusive
COc1ccc(CNC(=O)c2cc3c(=O)n(Cc4cccs4)ccc3nc2C)cc1	none
COc1cc(/C=C(/C#N)c2nc(-c3cc4ccccc4oc3=O)cs2)ccc1O	Tau fibril ThT 4.47µM, Tau fluor cs inconclusive
O=C(Nc1cccc(Cl)c1)Nc1nnc(CC2=CCCCC2)s1	Tau fluor cs inconclusive, Tau fibril FP 11µM
CC(C)CCCCOC(=O)c1ccccc1C(=O)OCCCCC(C)C	none (no result: Tau fibril ThT, Tau fluor cs, Tau fibril FP)
COc1ccc(/C=C2\SC(=N)N(c3nccs3)C2=O)cc1OC	Tau fibril ThT 10µM
COc1cccc2[nH]c3c(N4CCCCC4)ncnc3c12	none
Cc1ccc(-n2nc(C)c3c(C(=O)NCc4ccc(F)cc4)cc(C)nc32)cc1	Tau fibril FP inconclusive
Oc1nc(Nc2cccc(Cl)c2)sc1/C=C1\C=Nc2ccccc21	Tau fibril ThT 6.31µM, Tau fluor cs 5.01µM[quencher], Tau fibril FP inconclusive
O=C(Nc1ccc(Cl)cc1)Nc1nnc(CSCc2ccccc2)s1	Tau fibril FP inconclusive
COc1ccc(C2CC(=O)N(Cc3cccc(C)c3)c3c2c(C)nn3-c2nc(C)cc(C)n2)c(OC)c1 (stereo not given)	none
C[C@@H]1/C=C\CC(=O)OC[C@H](C)C(=O)N2CCC[C@@H]2C(=O)OC1	none
Cc1nn(-c2ccccc2C(=O)O)c(=O)c2ccccc12	none
CCN1/C(=C/c2ccc3cc(C)ccc3[n+]2CC)Sc2cc(C)ccc21	Tau fibril ThT 14.1µM, Tau fluor cs inconclusive, Tau fibril FP inconclusive
O=C1/C(=C/c2ccco2)CCc2ccccc21	Tau fibril ThT inconclusive
CCCCn1c(NC(=O)c2ccc(Br)o2)c(S(=O)(=O)c2ccccc2)c2nc3ccccc3nc21	Tau fibril ThT 18µM, TRb SRC2 PPI inconclusive, Tau fibril FP inconclusive
CCOc1ccc(NCc2cccn2-c2nnc(N3CCC(C(=O)NCCc4ccc(OC)c(OC)c4)CC3)s2)cc1	Tau fibril ThT inconclusive, Tau fluor cs inconclusive, TexasRed fluor 35µM[quencher]
O=C(NC1(O)C(=O)c2ccccc2C1=O)c1ccccc1	Tau fibril ThT 2.8µM, Tau fibril FP inconclusive
O=C(O)c1ccc(NCCc2ccc(Cl)cc2)c([N+](=O)[O-])c1	Tau fibril ThT 5.6µM
Cc1ccc(NC(=O)/C(C#N)=C(\N)C(Cl)(Cl)Cl)nc1	Tau fibril ThT 25.1µM, Tau fibril FP inconclusive
CCOC(=O)c1cccc(NC(=O)CCCn2c(C)c3cnn(-c4ccccc4)c(=O)c3c2C)c1	Tau fluor cs inconclusive
Cc1cc(NC(=O)CN(C)S(=O)(=O)c2ccc3c(c2)CCC(=O)N3)ccc1Br	none
COc1ccc(OCCSCc2nnc(NC(=O)Nc3ccc(Cl)cc3)s2)cc1	Tau fibril FP 28µM
O=C(N/N=C/c1ccccc1)c1ccc(N2CCOCC2)c([N+](=O)[O-])c1	none
Cc1cc(N2CCCC2)ccc1/C=C1/C(=O)N(C)C(=S)N1C	Tau fibril ThT inconclusive, Tau fibril FP inconclusive
c1ccc(-c2csc(NNC3=NCCCCC3)n2)cc1	Tau fibril ThT 25µM, Tau fluor cs inconclusive, Tau fibril FP 25µM
COc1cc(O)c2c(=O)c(O)c(-c3ccc(O)c(O)c3)oc2c1	Tau fibril ThT 5.01µM, Tau fluor cs 20µM[quencher], TexasRed fluor 50.1µM[quencher]
COc1ccc(Nc2nc(-c3cccs3)cs2)cc1	Tau fibril ThT inconclusive, Tau fluor cs inconclusive
COc1ccc(CCNc2nc(-c3sc(N)nc3C)cs2)cc1OC	Tau fibril ThT 14µM, Tau fluor cs inconclusive, Tau fibril FP inconclusive
Cc1ccccc1N1C(=O)C(Cl)=C(N2CCN(c3ccccc3)CC2)C1=O	Tau fibril ThT 16µM, Tau fluor cs inconclusive, Tau fibril FP inconclusive
Cc1ccc(NC(=O)C(=O)Nc2ccc(C)cn2)nc1	Tau fibril ThT inconclusive
CCc1ccccc1Nc1nc2ccccc2c2nncn12	none
COc1ccc(OC)c(NC(=S)N(CCc2c(C)[nH]c3ccc(C)cc23)Cc2cccs2)c1	Tau fluor cs 8.91µM[quencher]
COc1ccc(NC(=O)/C(C#N)=C/C=C/c2ccco2)cc1	Tau fibril ThT 7.1µM
COc1cc(/C=N/n2c(-c3ccc4c(c3)NC(=O)CO4)csc2=Nc2cccc(C)c2)ccc1O	none
O=C1NNC(c2ccccc2)=N/C1=C\c1ccco1	Tau fibril ThT 18µM, Tau fluor cs inconclusive, Tau fibril FP inconclusive
O=C(CCl)Nc1ccc(N=Nc2ccccc2)cc1	Tau fibril ThT 5µM, Tau fluor cs inconclusive
COC(=O)c1cc2sc(Cl)cc2n1Cc1nc(-c2ccccc2F)oc1C	TexasRed fluor 25.1µM[quencher]
O=C(N/N=C/c1cccc(OCc2ccccc2)c1)c1cccs1	Tau fibril ThT inconclusive, Tau fluor cs 25.1µM[quencher], Tau fibril FP inconclusive
Cc1cc([N+](=O)[O-])ccc1-c1ccc(C2Nc3ccccc3C(=O)N2O)o1 (stereo not given)	Tau fibril ThT 14.1µM, Tau fluor cs inconclusive
C=CC(C)(CCC=C(C)C)OC(C)=O (stereo not given)	none (no result: Tau fibril ThT, Tau fluor cs, Tau fibril FP)
CCOC(=O)c1nnc(-c2ccccc2)nc1Oc1ccccc1Cl	Tau fibril ThT 14.1µM, Tau fluor cs inconclusive
CCCOc1cccc(C(=O)Nc2ccc(-c3nc4ccccc4o3)cc2)c1	Tau fibril FP inconclusive

From PubChem BioAssay
